Common to all, as to test: DAPPL (digital affinity profiling via proximity ligation, sequencing); 10 mM Tris-HCl pH 7.5, 50 mM NaCl, 1 mM DTT, 4% glycerol, room temperature, 30 min; GST-TFs on glutathione beads, 16-mer random dsDNA library, 0.1% formaldehyde crosslink after washing; high values mean tight binding
In one assay the target is T1, FEV (Homo sapiens, UniProt Q99581 1-238).
T1 sequence: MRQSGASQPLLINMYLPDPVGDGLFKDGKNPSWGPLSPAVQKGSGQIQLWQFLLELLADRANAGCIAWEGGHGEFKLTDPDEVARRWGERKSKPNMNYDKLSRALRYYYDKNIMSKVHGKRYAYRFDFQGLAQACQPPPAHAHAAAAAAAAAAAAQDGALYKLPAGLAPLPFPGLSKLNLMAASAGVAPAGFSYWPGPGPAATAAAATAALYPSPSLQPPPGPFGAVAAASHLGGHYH
The following applies: protein: recombinant; tags: N-terminal GST; dsDNA, one strand shown. The essentials: (§1)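 Binding signal is each hexamer's read frequency for a factor divided by its frequency in the tag-only sample. The factors were GST-fused human transcription factors from yeast, captured on glutathione beads, DNA-barcoded and pooled with that sample. Pools were incubated with 200 nmole of a random double-stranded 16-mer DNA library in Tris/NaCl/DTT/glycerol buffer at room temperature for 30 min, then washed, crosslinked with 0.1% formaldehyde, proximity-ligated with BsaI/T4 ligase (1 h, 37 °C), PCR-amplified and sequenced on an Illumina NextSeq500.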

The next assay deals with ETV5 (Homo sapiens, UniProt P41161 1-510). The conditions noted are these: protein: recombinant; tags: N-terminal GST; dsDNA, one strand shown. The essentials: as §1
In the next assay the target is HSF1 (Homo sapiens, UniProt Q00613 1-529). The conditions noted are these: protein: recombinant; tags: N-terminal GST; chain copies: 3; dsDNA, one strand shown. The method in brief: as §1
The next assay has as its target T2, SPIC (Homo sapiens, UniProt Q8N5J4 1-248).
T2 sequence: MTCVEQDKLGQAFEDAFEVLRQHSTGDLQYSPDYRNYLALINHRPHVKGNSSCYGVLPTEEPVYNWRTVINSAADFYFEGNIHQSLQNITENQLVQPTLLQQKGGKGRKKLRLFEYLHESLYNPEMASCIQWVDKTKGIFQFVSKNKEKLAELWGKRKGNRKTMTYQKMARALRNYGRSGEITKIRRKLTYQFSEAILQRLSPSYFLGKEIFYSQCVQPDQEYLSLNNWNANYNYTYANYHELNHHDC
The conditions noted are these: protein: recombinant; tags: N-terminal GST; dsDNA, one strand shown. The essentials: as §1

Another assay deals with ELF4 (Homo sapiens, UniProt Q99607 1-663). The conditions noted are these: protein: recombinant; tags: N-terminal GST; dsDNA, one strand shown. The essentials: as §1
In another assay the target is T3, ELK4 (Homo sapiens, UniProt P28324-2 1-405).
T3 sequence: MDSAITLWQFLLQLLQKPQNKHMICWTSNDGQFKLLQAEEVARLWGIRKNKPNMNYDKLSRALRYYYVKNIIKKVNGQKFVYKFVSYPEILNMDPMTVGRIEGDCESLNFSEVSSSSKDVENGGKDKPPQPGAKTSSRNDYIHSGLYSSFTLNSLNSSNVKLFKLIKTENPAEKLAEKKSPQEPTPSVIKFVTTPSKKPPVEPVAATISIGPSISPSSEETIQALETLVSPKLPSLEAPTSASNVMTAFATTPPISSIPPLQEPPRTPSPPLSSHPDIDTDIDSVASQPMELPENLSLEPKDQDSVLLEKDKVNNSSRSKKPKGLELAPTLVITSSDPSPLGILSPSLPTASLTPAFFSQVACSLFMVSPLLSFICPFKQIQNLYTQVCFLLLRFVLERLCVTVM
The following applies: protein: recombinant; tags: N-terminal GST; dsDNA, one strand shown. The essentials: as §1

The target in another assay is T4, ETV2 (Homo sapiens, UniProt O00321 1-342).
T4 sequence: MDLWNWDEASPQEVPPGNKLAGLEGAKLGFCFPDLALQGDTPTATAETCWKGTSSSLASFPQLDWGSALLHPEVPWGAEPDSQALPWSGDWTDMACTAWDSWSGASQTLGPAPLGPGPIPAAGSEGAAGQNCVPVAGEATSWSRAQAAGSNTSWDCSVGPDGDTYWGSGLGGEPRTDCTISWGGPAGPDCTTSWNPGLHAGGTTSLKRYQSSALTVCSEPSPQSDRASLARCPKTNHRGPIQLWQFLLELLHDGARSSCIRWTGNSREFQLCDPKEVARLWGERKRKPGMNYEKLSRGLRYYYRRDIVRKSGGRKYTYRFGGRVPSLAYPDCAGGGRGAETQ
The conditions noted are these: protein: recombinant; tags: N-terminal GST; dsDNA, one strand shown. The essentials: as §1

In a further assay the target is T5, ELF3 (Homo sapiens, UniProt P78545 1-371).
T5 sequence: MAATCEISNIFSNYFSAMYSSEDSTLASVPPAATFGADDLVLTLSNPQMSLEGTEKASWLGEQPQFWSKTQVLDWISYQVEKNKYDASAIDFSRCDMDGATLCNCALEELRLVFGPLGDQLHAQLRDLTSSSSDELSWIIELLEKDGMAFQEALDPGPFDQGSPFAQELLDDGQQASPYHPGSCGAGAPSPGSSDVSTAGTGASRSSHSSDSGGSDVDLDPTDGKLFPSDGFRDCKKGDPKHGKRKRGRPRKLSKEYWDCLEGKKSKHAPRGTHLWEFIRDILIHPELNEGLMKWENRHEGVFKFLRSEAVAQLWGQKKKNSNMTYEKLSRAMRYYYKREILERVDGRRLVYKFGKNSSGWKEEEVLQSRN
The following applies: protein: recombinant; tags: N-terminal GST; dsDNA, one strand shown. The essentials: as §1

In another assay the target is CRX (Homo sapiens, UniProt O43186 1-299). The following applies: protein: recombinant; tags: N-terminal GST; dsDNA, one strand shown. The method in brief:
as §1

Another assay deals with ETV1 (Homo sapiens, UniProt P50549 1-477). The following applies: protein: recombinant; tags: N-terminal GST; dsDNA, one strand shown. The method in brief: as §1
For a further assay, the target named is T6, ERF (Homo sapiens, UniProt P50548 1-548).
T6 sequence: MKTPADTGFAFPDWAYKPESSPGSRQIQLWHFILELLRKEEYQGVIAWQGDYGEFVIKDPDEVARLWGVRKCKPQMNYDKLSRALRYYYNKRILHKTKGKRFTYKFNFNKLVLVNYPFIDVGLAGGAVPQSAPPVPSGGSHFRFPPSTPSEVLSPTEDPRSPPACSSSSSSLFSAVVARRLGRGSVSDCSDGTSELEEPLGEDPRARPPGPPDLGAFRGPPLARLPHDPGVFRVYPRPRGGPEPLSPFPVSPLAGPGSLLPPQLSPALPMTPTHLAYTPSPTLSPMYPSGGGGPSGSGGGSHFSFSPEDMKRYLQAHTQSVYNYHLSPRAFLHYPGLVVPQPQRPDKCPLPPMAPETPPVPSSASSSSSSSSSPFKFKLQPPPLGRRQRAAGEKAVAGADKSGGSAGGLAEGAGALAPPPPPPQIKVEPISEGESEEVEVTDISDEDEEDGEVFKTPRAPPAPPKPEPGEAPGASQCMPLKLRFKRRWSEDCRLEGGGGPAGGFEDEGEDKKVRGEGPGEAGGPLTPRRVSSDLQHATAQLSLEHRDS
The conditions noted are these: protein: recombinant; tags: N-terminal GST; dsDNA, one strand shown. The method in brief: as §1

In a further assay the target is T7, ETV3L (Homo sapiens, UniProt Q6ZN32 1-361).
T7 sequence: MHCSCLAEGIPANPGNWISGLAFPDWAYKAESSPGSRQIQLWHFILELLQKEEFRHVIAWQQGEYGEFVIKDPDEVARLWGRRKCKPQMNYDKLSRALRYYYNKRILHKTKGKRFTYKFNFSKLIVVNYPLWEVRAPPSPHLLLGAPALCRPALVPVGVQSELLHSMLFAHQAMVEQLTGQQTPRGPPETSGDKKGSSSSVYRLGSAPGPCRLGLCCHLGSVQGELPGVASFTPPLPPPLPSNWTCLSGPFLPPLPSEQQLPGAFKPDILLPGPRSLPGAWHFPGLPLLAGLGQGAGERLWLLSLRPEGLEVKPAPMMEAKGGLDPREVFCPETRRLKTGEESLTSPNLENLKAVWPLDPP
The following applies: protein: recombinant; tags: N-terminal GST; dsDNA, one strand shown. The essentials:
as §1

The next assay addresses T8, ETS2 (Homo sapiens, UniProt P15036 1-469).
T8 sequence: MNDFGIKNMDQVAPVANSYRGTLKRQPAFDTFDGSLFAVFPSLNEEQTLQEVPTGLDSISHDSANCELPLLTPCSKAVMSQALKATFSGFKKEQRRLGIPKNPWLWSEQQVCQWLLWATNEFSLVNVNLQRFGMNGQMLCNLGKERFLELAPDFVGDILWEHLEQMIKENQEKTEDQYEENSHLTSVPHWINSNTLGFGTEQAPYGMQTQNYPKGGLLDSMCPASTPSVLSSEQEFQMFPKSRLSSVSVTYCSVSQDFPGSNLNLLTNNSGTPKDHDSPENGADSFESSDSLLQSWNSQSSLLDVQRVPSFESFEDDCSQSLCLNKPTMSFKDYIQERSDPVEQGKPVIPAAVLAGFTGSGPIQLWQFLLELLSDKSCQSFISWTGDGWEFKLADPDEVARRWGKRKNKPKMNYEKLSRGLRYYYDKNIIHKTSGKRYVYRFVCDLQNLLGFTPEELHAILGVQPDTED
The following applies: protein: recombinant; tags: N-terminal GST; dsDNA, one strand shown. The method in brief:
as §1

A further assay has as its target T9, SPDEF (Homo sapiens, UniProt O95238 1-335).
T9 sequence: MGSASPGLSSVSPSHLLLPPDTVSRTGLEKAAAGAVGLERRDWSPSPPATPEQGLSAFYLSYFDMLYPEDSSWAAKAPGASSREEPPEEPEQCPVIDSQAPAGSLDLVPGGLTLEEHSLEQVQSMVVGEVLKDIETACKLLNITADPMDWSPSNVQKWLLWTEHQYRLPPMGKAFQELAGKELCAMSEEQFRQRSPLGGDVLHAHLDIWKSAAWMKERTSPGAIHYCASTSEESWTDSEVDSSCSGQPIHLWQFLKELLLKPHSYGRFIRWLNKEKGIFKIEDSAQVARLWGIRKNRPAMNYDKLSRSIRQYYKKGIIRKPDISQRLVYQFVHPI
The following applies: protein: recombinant; tags: N-terminal GST; dsDNA, one strand shown. The method in brief:
as §1

In a further assay the target is T10, ETV7 (Homo sapiens, UniProt Q9Y603 1-341).
T10 sequence: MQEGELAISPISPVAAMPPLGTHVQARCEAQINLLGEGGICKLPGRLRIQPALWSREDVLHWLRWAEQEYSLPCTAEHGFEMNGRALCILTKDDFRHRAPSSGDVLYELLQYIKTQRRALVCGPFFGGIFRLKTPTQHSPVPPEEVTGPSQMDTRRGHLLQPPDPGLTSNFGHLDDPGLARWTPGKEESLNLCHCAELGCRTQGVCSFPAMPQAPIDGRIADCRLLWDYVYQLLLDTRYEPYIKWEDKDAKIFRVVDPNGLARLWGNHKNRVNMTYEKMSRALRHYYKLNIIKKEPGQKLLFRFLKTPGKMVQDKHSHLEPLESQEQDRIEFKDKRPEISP
The following applies: protein: recombinant; tags: N-terminal GST; dsDNA, one strand shown. The method in brief:
as §1

The target in the next assay is T11, ELF5 (Homo sapiens, UniProt Q9UKW6-2 1-255).
T11 sequence: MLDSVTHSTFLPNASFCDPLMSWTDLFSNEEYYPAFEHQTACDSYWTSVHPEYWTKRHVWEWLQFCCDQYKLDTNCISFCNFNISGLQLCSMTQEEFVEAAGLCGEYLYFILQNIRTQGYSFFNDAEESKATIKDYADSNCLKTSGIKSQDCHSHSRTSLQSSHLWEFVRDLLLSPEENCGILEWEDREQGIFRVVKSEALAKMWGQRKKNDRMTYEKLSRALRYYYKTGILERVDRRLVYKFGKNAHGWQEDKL
The conditions noted are these: protein: recombinant; tags: N-terminal GST; dsDNA, one strand shown. The essentials: as §1

The target in the next assay is T12, ETV3 (Homo sapiens, UniProt P41162-2 1-143).
T12 sequence: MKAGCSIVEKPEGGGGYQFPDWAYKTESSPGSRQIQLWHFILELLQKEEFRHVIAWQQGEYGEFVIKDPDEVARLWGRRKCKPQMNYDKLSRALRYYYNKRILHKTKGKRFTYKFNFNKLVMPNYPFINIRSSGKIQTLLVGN
The following applies: protein: recombinant; tags: N-terminal GST; dsDNA, one strand shown. The method in brief:
as §1

The target of the next assay is ETV6 (Homo sapiens, UniProt P41212 1-452). The following applies: protein: recombinant; tags: N-terminal GST; dsDNA, one strand shown. The essentials: as §1
Sequence of ETV6 (P41212 whole entry): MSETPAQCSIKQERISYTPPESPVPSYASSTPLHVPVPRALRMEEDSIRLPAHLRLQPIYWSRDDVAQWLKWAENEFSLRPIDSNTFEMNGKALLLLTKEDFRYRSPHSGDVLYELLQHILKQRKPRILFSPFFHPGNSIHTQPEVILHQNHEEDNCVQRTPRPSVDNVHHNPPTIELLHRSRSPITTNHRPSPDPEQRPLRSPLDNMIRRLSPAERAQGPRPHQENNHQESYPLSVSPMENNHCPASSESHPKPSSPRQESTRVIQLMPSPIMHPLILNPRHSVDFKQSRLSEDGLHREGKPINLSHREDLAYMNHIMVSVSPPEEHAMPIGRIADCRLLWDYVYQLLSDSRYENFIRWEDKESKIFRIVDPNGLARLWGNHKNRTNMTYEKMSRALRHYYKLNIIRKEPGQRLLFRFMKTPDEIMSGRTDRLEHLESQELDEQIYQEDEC

Sequence of ETV5 (P41161 whole entry): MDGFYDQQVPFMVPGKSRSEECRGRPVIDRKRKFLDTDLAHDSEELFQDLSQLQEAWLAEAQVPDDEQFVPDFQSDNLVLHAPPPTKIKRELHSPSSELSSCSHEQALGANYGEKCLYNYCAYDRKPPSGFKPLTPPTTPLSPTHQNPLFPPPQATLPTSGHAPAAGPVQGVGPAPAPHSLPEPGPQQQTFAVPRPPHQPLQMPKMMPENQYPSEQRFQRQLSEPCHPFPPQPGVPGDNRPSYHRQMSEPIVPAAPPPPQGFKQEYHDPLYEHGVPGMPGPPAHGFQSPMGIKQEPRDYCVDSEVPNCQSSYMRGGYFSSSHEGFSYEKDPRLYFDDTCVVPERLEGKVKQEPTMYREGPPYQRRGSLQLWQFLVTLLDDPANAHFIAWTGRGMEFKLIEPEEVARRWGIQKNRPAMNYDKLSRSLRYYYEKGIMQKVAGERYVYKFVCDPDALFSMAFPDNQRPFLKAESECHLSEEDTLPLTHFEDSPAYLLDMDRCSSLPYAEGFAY
Sequence of ETV1 (P50549 whole entry): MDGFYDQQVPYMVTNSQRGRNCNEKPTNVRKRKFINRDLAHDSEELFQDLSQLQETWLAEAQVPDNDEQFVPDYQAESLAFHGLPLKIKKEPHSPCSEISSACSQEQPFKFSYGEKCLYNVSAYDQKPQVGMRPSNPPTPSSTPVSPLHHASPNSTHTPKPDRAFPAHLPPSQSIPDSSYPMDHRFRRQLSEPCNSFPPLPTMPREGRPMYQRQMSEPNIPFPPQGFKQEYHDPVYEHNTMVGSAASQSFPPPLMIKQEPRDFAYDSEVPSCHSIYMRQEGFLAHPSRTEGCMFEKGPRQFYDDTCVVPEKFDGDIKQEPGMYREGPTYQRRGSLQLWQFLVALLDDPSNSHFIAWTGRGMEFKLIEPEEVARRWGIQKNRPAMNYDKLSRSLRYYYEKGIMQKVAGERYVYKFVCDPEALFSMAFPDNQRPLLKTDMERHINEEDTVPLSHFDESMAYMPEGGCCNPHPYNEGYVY
Sequence of HSF1 (Q00613 whole entry): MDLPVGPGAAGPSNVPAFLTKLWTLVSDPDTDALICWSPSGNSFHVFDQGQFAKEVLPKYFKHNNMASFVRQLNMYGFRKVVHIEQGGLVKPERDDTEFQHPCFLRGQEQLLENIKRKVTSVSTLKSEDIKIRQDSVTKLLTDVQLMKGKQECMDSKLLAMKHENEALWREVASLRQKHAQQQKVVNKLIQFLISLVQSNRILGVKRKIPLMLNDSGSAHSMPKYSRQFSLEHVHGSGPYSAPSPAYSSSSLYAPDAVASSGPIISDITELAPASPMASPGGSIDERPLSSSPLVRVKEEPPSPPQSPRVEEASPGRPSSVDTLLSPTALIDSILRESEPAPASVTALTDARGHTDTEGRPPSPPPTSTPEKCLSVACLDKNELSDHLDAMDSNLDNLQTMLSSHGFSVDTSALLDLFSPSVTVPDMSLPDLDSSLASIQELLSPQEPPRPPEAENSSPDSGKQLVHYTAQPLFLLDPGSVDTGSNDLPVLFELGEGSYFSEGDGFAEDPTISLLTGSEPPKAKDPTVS
Sequence of CRX (O43186 whole entry): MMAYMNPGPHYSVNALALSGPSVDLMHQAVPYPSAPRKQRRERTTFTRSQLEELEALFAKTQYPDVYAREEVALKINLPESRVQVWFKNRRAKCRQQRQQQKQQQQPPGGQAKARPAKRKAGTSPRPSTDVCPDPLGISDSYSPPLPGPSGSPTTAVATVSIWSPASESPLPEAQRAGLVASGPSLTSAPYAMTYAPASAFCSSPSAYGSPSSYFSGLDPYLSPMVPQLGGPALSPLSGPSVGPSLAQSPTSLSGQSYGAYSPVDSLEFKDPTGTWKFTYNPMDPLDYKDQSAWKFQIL
Sequence of ELF4 (Q99607 whole entry): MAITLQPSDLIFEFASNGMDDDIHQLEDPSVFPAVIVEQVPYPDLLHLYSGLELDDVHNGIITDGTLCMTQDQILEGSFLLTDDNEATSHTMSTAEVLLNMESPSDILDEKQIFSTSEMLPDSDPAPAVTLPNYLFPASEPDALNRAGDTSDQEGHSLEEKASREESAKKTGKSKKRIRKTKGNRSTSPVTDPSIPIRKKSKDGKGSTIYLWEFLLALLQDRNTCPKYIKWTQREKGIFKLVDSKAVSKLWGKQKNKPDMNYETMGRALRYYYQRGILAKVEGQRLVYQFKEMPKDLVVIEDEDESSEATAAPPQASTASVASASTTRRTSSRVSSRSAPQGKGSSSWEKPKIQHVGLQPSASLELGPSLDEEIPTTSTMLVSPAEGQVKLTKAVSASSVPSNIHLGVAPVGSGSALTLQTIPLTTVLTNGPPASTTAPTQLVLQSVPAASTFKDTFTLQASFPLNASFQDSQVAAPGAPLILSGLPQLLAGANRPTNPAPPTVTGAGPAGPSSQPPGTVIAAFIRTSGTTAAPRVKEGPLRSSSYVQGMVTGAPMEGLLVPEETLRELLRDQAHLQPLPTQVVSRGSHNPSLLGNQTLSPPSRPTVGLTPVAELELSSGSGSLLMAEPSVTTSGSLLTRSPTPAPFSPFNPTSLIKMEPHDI

In the case of TAATAT, the binding signal is 1.25 fold enrichment (6-mer frequency, TF over GST control) with FEV; 1.26 fold enrichment (6-mer frequency, TF over GST control) with ETV5; 1.58 fold enrichment (6-mer frequency, TF over GST control) in the assay with HSF1; 1.16 fold enrichment (6-mer frequency, TF over GST control) in the assay with SPIC; 1.28 fold enrichment (6-mer frequency, TF over GST control) with ELF4; 1.37 fold enrichment (6-mer frequency, TF over GST control) with ELK4. Also, the binding signal in the assay with ETV2 is 1.31 fold enrichment (6-mer frequency, TF over GST control); in the assay with ELF3, 1.25 fold enrichment (6-mer frequency, TF over GST control); with CRX, 2.01 fold enrichment (6-mer frequency, TF over GST control); in the assay with ETV1, 1.27 fold enrichment (6-mer frequency, TF over GST control); with ERF it was 1.35 fold enrichment (6-mer frequency, TF over GST control); with ETV3L, 1.34 fold enrichment (6-mer frequency, TF over GST control). Moreover, the binding signal with ETS2 is 1.24 fold enrichment (6-mer frequency, TF over GST control); in the assay with SPDEF, 1.23 fold enrichment (6-mer frequency, TF over GST control); with ETV7 it was 1.35 fold enrichment (6-mer frequency, TF over GST control); with ELF5 it was 1.22 fold enrichment (6-mer frequency, TF over GST control); in the assay with ETV3, 1.23 fold enrichment (6-mer frequency, TF over GST control); in the assay with ETV6 it was 1.23 fold enrichment (6-mer frequency, TF over GST control).

The values above are taken from paper PMC7862700, “An all-to-all approach to the identification of sequence-specific readers for epigenetic DNA modifications on cytosine”.
